Mac1 fbg inh: blocks human CD11b/CD18 adhesion to fibrinogen; P05107+P11215; K562 CD11b/CD18 adhesion to fibrinogen, ATPlite luminescence; Mn2+ added to activate the integrin; inhibition, % at 10 µM; 0.54% of 93,000 active; AID 1497;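 active = primary inhibition of 50% or more at 10 µM, then 40% or more on retest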
PTK2B oligo ant: antagonists of human Pyk2 oligomerization; Q293 cells, Pyk2 FERM NanoBiT luminescence; active compounds read low; 0.83% of 99,000 active; z-score (the deposit names both 25 µM and 10 µM);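 active = Z-score of -3 or lower, scaled per plate to the spread of control and sample wells; inactive = z-score above -3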;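 note: negative z-score means lost luminescence so less FERM oligomerization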
CD11b adhes enh: CD11b/CD18-fibrinogen binding enhancement; activation, % at 10 µM; AID 1499; K562 CD11b/CD18 adhesion to fibrinogen, ATPlite luminescence; P05107+P11215; 0.07% of 93,000 active;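 active = 10 µM primary screen giving 50% or more activity, confirmed by 40% or more on retest at that dose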
MRP1 act: MRP-1 activation; H69AR cells + doxorubicin, viability rescue, CellTiter-Glo; AID 799; viability increase, % at 10 µM; 0.61% of 140,000 active;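 active = viability gain under doxorubicin at or above a set limit, the compound median plus 3 SD, cut at about 4.7% in these data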;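 note: MRP-1 overexpressing cells given doxorubicin 25 µM after compound pretreatment; 18-22 h compound pretreatment then 72 h with doxorubicin before readout; 0% = doxorubicin-only wells and 100% = vehicle-treated cells without doxorubicin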
MRP reversal: compounds reversing MRP-mediated drug resistance; differential viability (reversal), % at 10 µM; H69AR cells + 2 uM doxorubicin, CellTiter-Glo, 72 h; 0.04% of 85,000 active; AID 602;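 active = viability drop by adding the cancer drug above about 55%, with treated viability meeting a 40% cutoff, limit read from the data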;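 note: viability without doxorubicin minus viability with 2 µM doxorubicin for each compound; larger differential means the compound sensitizes cells more to doxorubicin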
Cav3 T inh: human Cav3.2 channel inhibition, primary screen; O95180; B-score at 10 µM; 4% of 100,000 active; Cav3.2-expressing cells, Fluo-4 calcium fluorescence FDSS; active compounds read low;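 active = single-dose well whose peak fluorescence ratio is a statistical outlier from its plate by either plate-standardised score or position-corrected B-score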
* = called active by the depositor; nt = not tested or not shown. A selection: hits, their analogues and other compounds. The true share with any hit is near 4.1%.

SMILES	Mac1 fbg inh	PTK2B oligo ant	CD11b adhes enh	MRP1 act	MRP reversal	Cav3 T inh
CCOc1ccc(-c2nc(C#N)c(NCc3ccc4c(c3)OCO4)o2)cc1	9	nt	-3	-1	-13	nt
CC(=O)Nc1ccc(NC(=O)c2ccccc2Sc2ccc([N+](=O)[O-])cc2Cl)cc1	-3	nt	-3	-3	nt	nt
CCc1c(O)nc(SCC(=O)Nc2ccc3c(c2)CCC3)[nH]c1=O	-5	0.21	0	-1	7	-0.073
CC(=O)N1CCCc2ccccc21	-7	-0.16	-3	-1	2	0.78
CCOC(=O)C1CCN(C(=O)CCCN2C(=O)c3ccccc3C2=O)CC1	-14	0.1	-3	1	13	nt
COc1ccccc1N(C(=O)NCc1ccccc1)C1=NCC(C)S1 (stereo unspecified)	9	nt	8	-2	2	-4.7*
COc1ccc(-c2nnc(SC(C)C(=O)NNC(=O)c3ccc(C)cc3)o2)cc1 (stereo unspecified)	23	nt	2	4	nt	nt
Cc1ccc(C(=O)/C=C/Nc2cccc(O)c2)cc1	91*	1.6	-11	0	nt	-1.7
COCCn1c(SCC(=O)Nc2ccc(S(N)(=O)=O)cc2)nc2ccccc21	0	2.5	-3	0	nt	0.82
CCCOn1c(OCC(C)C)nc2ccccc2c1=O	0	0.35	-4	2	-2	-5*
COc1ccc(OC(=O)c2cccc([N+](=O)[O-])c2)c(C(=O)/C=C/c2cccs2)c1	-20	-0.29	2	-3	1	0.72
CC1=C(C)C(=O)C(CCCCC#CCCCC#CCO)=C(C)C1=O	nt	nt	nt	-3	-3	-4.1*
Cc1ccc(SCCC(=O)NCCSCc2ccccc2C)cc1	20	1.3	-3	-1	nt	-7.6*
CCCC(=O)Nc1c2c(nn1-c1ccc(C)cc1C)CSC2	-11	2	14	-2	12	0.92
Cc1ccccc1-c1nc(CS(=O)(=O)CC(=O)NCc2ccccc2)c(C)o1	0	nt	2	-1	9	-4.2*
Cc1c(CNCc2cccs2)c(C(=O)O)c(C)n1Cc1ccccc1	nt	0.55	nt	-3	-8	-1.4
CCN(CC)S(=O)(=O)c1cccc(C(=O)Nc2cccc(C)c2)c1	11	0.56	2	-1	-13	-4.8
O=C(Nc1ccc2c(c1)OCO2)C(c1ccccc1)N1CCN(C(=O)c2ccco2)CC1 (stereo unspecified)	5	-1.1	-4	-1	9	-0.16
O=C(CC(SCc1ccco1)c1ccc(O)cc1)c1cccs1 (stereo unspecified)	32	0.83	-2	-6	8	-4.5*
CCOc1ccc(OCC)c(NC(=O)CN2CCN(c3cccc(C)c3C)CC2)c1	nt	-0.06	nt	-3	-5	-0.68
COc1cccc2cc(C(=O)N3CCc4ccccc43)c(=O)oc12	3	-3*	-6	-1	-1	-0.54
Cc1nn(Cc2ccccc2)c2sc(C(=O)N3CCN(Cc4ccc5c(c4)OCO5)CC3)cc12	14	-0.03	6	-5	-6	-4.3*
COc1ccc(N2C(S)=C(C#N)C(=O)NC2c2ccco2)cc1 (stereo unspecified)	nt	nt	nt	16*	nt	nt
C=CC[n+]1c(-c2ccc(OCC)cc2)csc1NNC(=O)Nc1ccccc1	86*	-0.46	-8	1	3	-2
NC(=O)CSC1=Nc2ccccc2C2=NC(CC(=O)NCc3cccs3)C(=O)N12 (stereo unspecified)	-15	-0.16	-2	-2	9	0.27
SMILES	Mac1 fbg inh	PTK2B oligo ant	CD11b adhes enh	MRP1 act	MRP reversal	Cav3 T inh
CC(=O)c1ccc(NC(=O)C2CCCNC2=O)cc1 (stereo unspecified)	-2	0.01	0	-1	5	-0.026
CCOc1ccc(N(C(C)C(=O)N/N=C(\C)c2cccc(NC(=O)c3ccccc3)c2)S(C)(=O)=O)cc1 (stereo unspecified)	nt	-0.33	nt	0	nt	-10*
COCc1cc(C)nc(OCC(=O)N/N=C/c2cc(C)n(-c3c(C)cccc3C)c2C)c1C#N	5	-0.05	1	-4	nt	-4.4*
CC1=NN(C(=O)c2ccc(Cn3nc(C)c([N+](=O)[O-])c3C)cc2)C(O)(C(F)(F)F)C1 (stereo unspecified)	8	-0.47	-1	2	nt	0.27
O=C1CC(N2CCN(c3ccccn3)CC2)C(=O)N1CC(c1ccccc1)c1ccccc1 (stereo unspecified)	nt	-0.73	nt	-5	-10	-6.3*
Cc1cc(C(=O)COC(=O)c2ccccc2O)c(C)n1Cc1cccs1	101	-0.41	-9	2	nt	-2.6
Cc1ccc2nc(SCn3nnc4ccccc4c3=O)[nH]c2c1	-6	-0.27	0	-1	nt	nt
Cn1nc(-c2ccc(Cl)cc2)c2cc(C(=O)NCCCN3CCCC3)sc21	6	nt	14	-6	-1	-0.2
COc1ccc(CN2CCn3ncc(C(=O)Nc4cccc(C)c4)c3C2=O)cc1	6	-0.84	-6	-2	2	-5.5*
CCOC(=O)Cc1csc(SCC(=O)Nc2cc(Cl)ccc2Oc2ccccc2)n1	74	-0.14	-3	-3	-24	-5.6*
CCN(CC)S(=O)(=O)c1cccc(C(=O)Nc2cc(C)cc(C)c2)c1	nt	-0.39	nt	-1	-7	-3.4*
O=S(=O)(Nc1nc2ccccc2s1)c1ccc(Cl)s1	74*	-1.7	-5	-2	-8	-5.1*
CCN(CC)S(=O)(=O)c1cccc(C(=O)c2c(C)cc3ccccn23)c1	nt	nt	nt	4.8*	nt	nt
O=C(c1ccc(Cl)c(Cl)c1)N1CCC(=O)N(C(COCc2ccccc2)Cc2ccccc2)CC1 (stereo unspecified)	nt	nt	nt	-4	nt	-5*
CC(=O)Nc1ccc(NC(=O)CSC2=NCCS2)cc1	-17	0.79	-4	0	7	0.78
CN=C(Nc1cccc(OC)c1)SC1CC(=O)N(c2ccc(C(=O)O)cc2)C1=O (stereo unspecified)	nt	1.2	nt	0	nt	nt
O=C(/C=C/Nc1cccc(O)c1)c1ccccc1	69*	-0.4	-2	-1	1	-1.4
CCOc1ccc2cc(S(=O)(=O)n3ccnc3C)ccc2c1	-22	1.2	-1	0	13	0.12
O=C(NCc1ccc(Cl)cc1)C(=O)NCC1OCCN1S(=O)(=O)c1ccc2c(c1)OCCO2 (stereo unspecified)	nt	nt	nt	2	nt	-5.1*
COc1cc(OC)c2c(O)c3c(c(-c4c5c(c(O)c6c(OC)cc(OC)cc46)CO[C@@H](C)[C@H]5O)c2c1)[C@H](O)[C@H](C)OC3	nt	nt	nt	nt	nt	-1.3
CCOC(=O)C1Cn2c(nc3c(c2=O)C(C)(C)Cc2ccccc2-3)S1 (stereo unspecified)	10	-1.5	0	0	12	-6.4*
Cc1cccc(NS(=O)(=O)c2ccc(C3CCCCC3)cc2)c1	93	-1	-8	-5	nt	-4.5*
CC(C)(C)C(=O)Nc1cccc(-c2nnc(-c3cccc(NC(=O)C(C)(C)C)c3)o2)c1	nt	1.1	nt	-2	10	-0.82
Cc1ccc(-c2csc(NC(=O)CSc3nc4ccccc4o3)n2)cc1	nt	nt	nt	-1	nt	nt
Cc1ccc(S(=O)(=O)c2cn(Cc3ccc(F)cc3)c3cc4c(cc3c2=O)OCO4)cc1	-11	nt	56	-3	nt	nt
CN(c1ccccc1)S(=O)(=O)c1cccc(NC(=O)Cn2cnc3ccccc3c2=O)c1	-34	-1.6	0	-3	-5	-7*
COC(=O)C1=C(C)N=C2SC(C)C(=O)N2C1/C=C/c1ccccc1OC (stereo unspecified)	7	0.16	-1	1	nt	-7.4*
N#Cc1c(-c2ccccc2)c(-c2ccccc2)nn(CC(=O)NNC(=O)Nc2ccc(Cl)c(Cl)c2)c1=O	-3	-0.47	-3	2	nt	-6.5*

Compound activity from PubChem BioAssay.
